# Measured values reported in PubChem BioAssay AID1776 (NMMLSC, 2009).
# In all, about 190,000 compounds went through this assay and about 490 (0.26%) were called active. The list comes from a sample in which actives are over-represented; it also holds similar structures and randomly drawn compounds. Values without a mark were called inactive. No stated cut-off is given here; in the data, active means fluorescence above about 89; inactive means the rest.
# Test: compound fluorescence on glutathione beads, profiling panel, artefact control, biophysical, 488/530 nm, flow cytometry (AID 1776);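 further: glutathione beads carrying GST-tagged Bcl family fusion proteins plus one bare bead set; values are compound well signal with DMSO vehicle wells as background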
# Settings: GSH beads flow cytometry, compound fluorescence 488/530 nm; at 10 µM; hits give high values
row,SMILES,fluorescence (KMESF)
1,CSCC(=O)N1CCCC(C(=O)c2cc(F)ccc2F)C1 (stereo unspecified),11
2,CCCCC(O)(CCCC)C(=O)NN(C(=O)CCl)c1ccccc1,9
3,Cc1ccc(C(C(=O)NCc2ccco2)N(CC2CCCO2)C(=O)Cn2nnc3ccccc32)cc1 (stereo unspecified),37
4,CC(C)N1CCC(=NNc2ccc([N+](=O)[O-])cc2S(=O)(=O)N2CCOCC2)CC1,18
5,Cc1nc2ccccc2nc(=O)c1NNc1ccc([N+](=O)[O-])cc1,20
6,CN1CCN(C(=O)N2c3ccccc3CCc3ccccc32)CC1,13
7,S=c1[nH]ccn1-c1ccc(Cl)cc1,11
8,COC(=O)C1=C(C)N(C)C(C)=C(C(=O)OC)C1c1cccc(Br)c1,266 (active)
9,CN(C)CC(C)(C)CNC(=O)c1cc(Br)cc(Br)c1O,12
10,CCOc1cc(C(=O)OCC(=O)Nc2cccc(C)c2)ccc1OCC(=O)N1CCOCC1,16
11,COc1cccc(NC(=O)COC(=O)CCOc2ccccc2OC)c1,10
12,Cc1cccc(N2Cc3ccccc3C2=NC(=O)c2ccc(Cl)nc2)c1,8
13,C#CCCCc1nc2ccccc2c(=O)n1N,11
14,CCOC(=O)C1CCN(c2ccc(C(=O)O)cc2[N+](=O)[O-])CC1,14
15,Cc1cc(SCC(=O)NCCN2C(=O)CSC2=O)nc2ccccc12,15
16,Cc1cccc(Oc2c([N+](=O)[O-])c(=O)n(C)c3ccccc23)c1,55
17,CC1(c2ccccc2Cl)NC(=O)N(CC(=O)NC(=O)NCc2ccco2)C1=O (stereo unspecified),27
18,Cc1cccc(C(=O)OCC(=O)Nc2sc3c(c2C#N)CCC3)c1,5
19,Cc1ccc2[nH]c(C(=O)O)c(NC(=O)c3ccccc3[N+](=O)[O-])c2c1,10
20,CCOC(=O)Cc1csc(NC(=O)Nc2ccccc2)n1,13
21,CCOC(=O)C1=C(C)NC(=O)NC1c1ccccc1 (stereo unspecified),17
22,O=C(CN1CCN(c2ccc(Cl)cc2)CC1)NCc1cccs1,18
23,CC1CN(C(=O)CN2C(=O)NC(C)(c3ccccc3)C2=O)CC(C)O1 (stereo unspecified),263 (active)
24,CCC(=O)N1CCC(C(N)=O)(N2CCCCC2)CC1,12
25,CCNc1nc(NC(C)C)nc(N2CC(=O)N(CC(=O)OCC)C2=N)n1,29

row,SMILES,fluorescence (KMESF)
1,CCOC(=O)C1=C(C)NC(C)=C(C(=O)OCC)C1c1ccccn1,252 (active)
2,O=C(COc1ccc([N+](=O)[O-])cc1)Nc1ccc(N2CCCC2)cc1,9
3,COCC(C)NC(=O)CSc1nc2nn(-c3ccccc3)c(=O)c-2c2n1CCCCC2 (stereo unspecified),25
4,Cc1ccnc2nc(C(=O)Nc3nnc(-c4ccccc4)o3)nn12,14
5,CCS(=O)(=O)c1ccc(C(=O)NC)c(Cl)c1Cl,12
6,Cc1cc([N+](=O)[O-])ccc1NC(=O)C1CCCO1 (stereo unspecified),8
7,CCN(Cc1ccccc1)S(=O)(=O)c1cc(C(=O)O)ccc1OC,14
8,COc1ccc(S(=O)(=O)N2CN(CCc3ccc(OC)c(OC)c3)c3nc4ccccc4nc32)cc1,15
9,Cc1cccc2c(=O)n3c(nc12)CCCCC3,267 (active)
10,O=C(Nc1ccccc1F)c1ccccc1-c1ccccc1,15
11,CCOc1ccc(Br)cc1S(=O)(=O)N1CCC(C(=O)O)CC1,10
12,Cc1nn(-c2ccc([N+](=O)[O-])cc2)c(N)c1-c1ccccc1,8
13,COC(=O)c1ccc(-c2noc(CN(Cc3ccccn3)CC3CCCO3)n2)cc1 (stereo unspecified),18
14,O=C(NCCCN1CCOCC1)c1ccc(N2CCCC2)c([N+](=O)[O-])c1,15
15,CCN(Cc1ccccc1)C(=O)CN1C(=S)NC(C)(C)CC1C (stereo unspecified),20
16,Cc1cc([N+](=O)[O-])ccc1NC(=O)c1ccc(NC(=O)C(C)C)cc1,17
17,COc1ccccc1OCCC(=O)OCC(=O)NCc1ccccc1,16
18,COC(=O)C1=C(C)N(C)C(=S)NC1c1ccccc1 (stereo unspecified),13
19,Cc1ccc(CC2S/C(=C(/C#N)C(=O)N3CCOCC3)N(c3ccccc3)C2=O)cc1 (stereo unspecified),25
20,COc1cccc(OC)c1C(=O)OCC(=O)/C(C#N)=C(\C)N,11
21,CCC(C)c1ccc(NC(=S)NCc2ccccn2)cc1 (stereo unspecified),13
22,CC1=C(C)CC(C(=O)NNC(=O)c2csc3c2CCC(C(C)(C)C)C3)C(C(=O)O)C1 (stereo unspecified),10
23,OCCC#Cc1ccc(CN2CCN(Cc3ccsc3)C(CCO)C2)cc1 (stereo unspecified),10
24,CCOC(=O)CC(=O)CSc1nc(-c2ccccc2)cc(-c2ccc(Cl)cc2)c1C#N,8
25,COc1ccccc1-c1noc(CSc2nc(C)cc(=O)[nH]2)n1,20

row,SMILES,fluorescence (KMESF)
1,Cc1ccc(S(=O)(=O)NCCC(c2ccccc2)c2ccccc2)cc1C(=O)O,12
2,CNc1nc2c(C)cccn2c(=O)c1C=Nc1ccc(OC)cc1,19
3,CCc1nnc(NC(=O)c2cccs2)s1,15
4,O=C(O)Cc1ccc(-c2ccccc2)cc1,21
5,COc1ccc(COC(=O)N/N=C(\C)CC(=O)Nc2ccc(Cl)cc2)cc1,5
6,COc1cc(OC)c(C(=O)N2CCCC2)cc1OC,10
7,CCOc1ccccc1/C=N/NC(=O)CNC(=O)COc1ccccc1,13
8,CN1CCC(OC(=O)COc2ccc(Cl)cc2Cl)CC1,13
9,COc1ccc(/C=N/OCC(=O)N(Cc2ccccc2)c2ccccc2C(=O)O)cc1,6
10,CCCCCc1nnc(NC(=O)c2ccc(=O)n(C)n2)s1,16
11,Cc1ccc(C)c(-n2nnnc2SCC(=O)c2c(N)n(C)c(=O)n(C)c2=O)c1,179 (active)
12,CCN(CC)C(=O)CN(c1cccc([N+](=O)[O-])c1)S(=O)(=O)c1ccccc1,52
13,CN(c1ccccc1)c1ccc(/C=c2\s/c(=C(/C#N)C(=O)C(C)(C)C)n(Cc3ccco3)c2=O)cc1,145 (active)
14,Cc1ccc(CN2CCC(N3CCC(C(=O)NCC4CCCO4)CC3)CC2)o1 (stereo unspecified),22
15,CCOc1ccc(S(=O)(=O)N(CC(=O)O)c2ccccc2)cc1,264 (active)
16,Cc1ccccc1CC1(CO)CCCN(Cc2ccc3c(c2)OCCO3)C1 (stereo unspecified),18
17,O=C1/C(=C\c2ccsc2)NC(=S)N1c1ccccc1,11
18,CNC(=O)CSc1nnnn1-c1ccc(C)cc1C,23
19,CCOc1cc(/C=N/NC(=O)OC)ccc1OCCSc1ccc(Cl)cc1,13
20,COc1cccc(OC)c1C(=O)NC(=S)NCc1ccco1,10
21,Cc1nccc(-c2ccc(-n3c(C)ccc3C)cc2)n1,9
22,OCCC1CN(Cc2ccccc2-c2ccco2)CCN1Cc1ccsc1 (stereo unspecified),17
23,Cc1cc(C)nc(Nc2cc([N+](=O)[O-])ccc2C)n1,10
24,COc1ccccc1N(C)S(=O)(=O)c1ccc(Cl)c(C(=O)N2CCC(C(N)=O)CC2)c1,11
25,Cc1ccc(C(=O)NC(C)c2ccccc2)cc1Br (stereo unspecified),15

row,SMILES,fluorescence (KMESF)
1,C=CCNC(=S)NNC(=O)COc1c(Cl)cc(Cl)cc1Cl,12
2,COc1cc(-c2nnn(CC(=O)NCc3ccccc3)n2)cc(OC)c1OC,13
3,COc1cc([C@H](Cc2ccccc2)NC(C)=O)oc(=O)c1,18
4,Brc1ccc(CSc2ccc(-c3ccco3)nn2)cc1,11
5,O=C(COC(=O)c1ccc(Cl)nc1)NCc1cccs1,24
6,CCC1C=C(c2ccccc2)C=CN=C1N(CC)CC (stereo unspecified),5
7,CNc1ccc(NC(C)=O)cc1[N+](=O)[O-],13
8,Cc1ccc(NS(=O)(=O)c2ccc(C)c(NC(=O)COc3ccc4ccccc4c3)c2)c(C)c1,15
9,CCc1ccc2ncc(C(=O)c3ccccc3)c(N3CCOCC3)c2c1,15
10,O=C(COC(=O)C1CCCCC1)Nc1ccc([N+](=O)[O-])cc1,25
11,Cc1ccc(CN(Cc2cccnc2)C(=S)Nc2cc(Cl)ccc2C)cc1,15
12,COc1cc(OC)cc(-c2nc3ccccc3c(=O)n2NC(=O)c2cccnc2Cl)c1,10
13,NC(=O)Cc1ccc2sc(-c3ccccc3)nc2c1,4
14,CCCCN(C)CCNC(=O)CSCc1ccc(C)cc1,25
15,CC(C)(C)c1ccc(NC(=O)COC(=O)CCc2nc3ccccc3c(=O)[nH]2)cc1,11
16,Cc1ccc2nc3n(c(=O)c2c1)CCC3,45
17,Cc1ccc(C2NC(C(=O)O)CS2)cc1 (stereo unspecified),11
18,O=S(=O)(Nc1ccccc1N1CCOCC1)c1ccc(Cl)s1,266 (active)
19,Cc1ccc(CCC(=O)Nc2ncc(Cc3cc(Cl)ccc3Cl)s2)o1,7
20,CCCOCC(O)CC(CC)C(=O)NNC(=S)Nc1ccccc1 (stereo unspecified),13
21,O=S(=O)(Nc1cc(S(=O)(=O)N2CCOCC2)ccc1N1CCCC1)c1cccs1,19
22,O=C(CSc1ccc([N+](=O)[O-])cn1)Nc1ccc(N2CCOCC2)cc1,16
23,CC1CN(C(=S)SCC(=O)c2ccccc2)CC(C)O1 (stereo unspecified),18
24,Cc1scc(C(=O)NNC(=S)NCC(C)C)c1C,5
25,Cc1nn(C)c(C)c1S(=O)(=O)N1CCC(CO)(Cc2ccc(Cl)cc2)CC1,23

row,SMILES,fluorescence (KMESF)
1,CCOC(=O)C(NC(C)=O)C(=O)Nc1ccc(OC)cc1 (stereo unspecified),24
2,COCCNC(=O)C(c1ccc(C)o1)N(Cc1ccccc1)C(=O)Cn1nnc2ccccc21 (stereo unspecified),21
3,CCNC(=O)c1ccc(OCC(=O)Nc2ccc(F)cc2)c(OC)c1,14
4,COc1cccc(/C=C(/CC(=O)Nc2ccc(N3CCOCC3)cc2)c2nc3ccccc3s2)c1,13
5,COc1ccccc1N(C(=O)Cn1nnc2ccccc21)C(C(=O)NCc1ccco1)c1ccc(C)o1 (stereo unspecified),248 (active)
6,C/C(=N\NC(=O)NC1CCCCC1)c1ccc(OC(F)F)cc1OC(F)F,14
7,O=C(NCc1nnc(SCC(=O)N2CCCc3ccccc32)o1)c1ccccc1F,13
8,O=C(Nc1cc(Cl)cc(Cl)c1)C(NCCCO)c1ccccc1 (stereo unspecified),18
9,COc1cc(CN2CCN(Cc3ccc(C)cc3)CC2)c([N+](=O)[O-])cc1OC,14
10,Cc1ccc(Cl)cc1NC(=O)C1CCN(S(C)(=O)=O)CC1,13
11,Cc1cc(NS(=O)(=O)c2ccc(NC(=S)NC(=O)c3ccc(F)cc3Cl)cc2)no1,12
12,O=C(N/N=C/c1ccccn1)C12CC3CC(CC(C3)C1)C2,10
13,Cc1ccc(Cl)cc1NC(=O)COC(=O)C1CCCCC1,249 (active)
14,Cc1ccc(-c2cn3cc([N+](=O)[O-])ccc3n2)cc1,13
15,O=C(CSc1nc2ccccc2[nH]1)Nc1nc(-c2ccccc2)c(-c2ccccc2)o1,12
16,Cc1ccc(-n2cc3ccc([N+](=O)[O-])cc3n2)cc1,104 (active)
17,CCOc1ccc(S(=O)(=O)N/N=C(\C)c2ccc(Cl)c(Cl)c2Cl)cc1,18
18,CCOC(=O)C1=C(C)NC(SC)=NC1c1ccccc1 (stereo unspecified),34
19,O=C(/C=C\c1ccc2c(c1)OCO2)NC1(C(=O)Nc2ccc3c(c2)OCCO3)CCCCC1,7
20,O=C(/C=C/c1cn(-c2ccccc2)nc1-c1ccc2c(c1)OCCO2)NCCCN1CCOCC1,15
21,CCCc1c(C)nc2c(Br)cccc2c1Cl,17
